From PubChem BioAssay
aSyn 5UTR act: Activators via SNCA 5'UTR binding, MLPCN. alpha-synuclein 5'UTR reporter, activators screen. activity score, % (tested at 7.5 µM), hits read low. 300,000 tested, 7.1% active. AID 1814; in the data active = activity score below about -60%
Active calls of the source: *. These entries were drawn from the full list.

SMILES	aSyn 5UTR act
CCc1ccc(NCc2nc3ccccc3c(=O)[nH]2)cc1	-138*
CC(C)C(=O)Nc1cccc(NC(=S)NC(=O)c2ccc(Cl)cc2)c1	-120*
CC(=O)Oc1ccc(/C=N/NC(=S)Nc2ccccc2)cc1	-149*
O=C(Nc1ccc2oc(=O)ccc2c1)c1cc2ccccc2o1	-177*
FC(F)Sc1ccc(Nc2ncnc3nc[nH]c23)cc1	-73*
O=C(Nc1ccc2nc3n(c(=O)c2c1)CCCC3)c1cccc(F)c1	-82*
CCNC(=O)c1ccc(CSc2nc3ccccc3s2)cc1	-65*
O=C(c1cc2ccccc2oc1=O)N(Cc1ccccc1F)C1CCS(=O)(=O)C1 (stereo not drawn)	-95*
CCCNC(=O)c1noc2c1CCc1ccccc1-2	-119*
CCCOc1ccc(/C=N/Nc2cccc([N+](=O)[O-])c2)c(O)c1	-164*
O=C(c1cc2cc(Cl)ccc2[nH]1)N1CCCCC1	-85*
COc1cc(/C=C/[N+](=O)[O-])ccc1OCc1cccc(C(=O)O)c1	97
COc1cc(NC(=O)COc2ccccc2Cl)ccc1NC(=O)c1cccs1	-113*
O=C(/C=C/Nc1ccc(F)cc1)c1cccs1	-115*
CCOc1ccc(C(=O)NC(Cc2ccccc2)C(=O)OC)cc1 (stereo not drawn)	-104*
O=C(NCCCc1ccccc1)c1ccc(F)cc1	-101*
CCOC(=O)/C(=C\c1cccnc1)C(=O)c1cc(C(C)=O)c(Nc2ccccc2)s1	83
C/C(=N\NC(=O)C1COc2ccccc2O1)c1ccccn1 (stereo not drawn)	98
O=C(N/N=C/c1ccc2c(c1)OCO2)C(=O)Nc1ccccc1	-84*
COc1ccc(-c2nnc(SCC(=O)Nc3ccccc3OC)o2)cc1	-145*
Cc1cc(N2Cc3ccccc3C2)ccc1C=O	-96*
Cc1ccc(NC(=O)c2cc3ccccc3o2)cc1Cl	-270*
CC(=O)Nc1ccc(NC(=O)c2sc3nc4n(c(=O)c3c2C)CCCCC4)cc1	76
N#C/C(=C\c1ccc(N2CCOCC2)cc1)c1ccccc1	-132*
CC(=O)Nc1nc2ccc(Br)cc2s1	-107*
SMILES	aSyn 5UTR act
Clc1ccc(-c2cn3cccnc3n2)cc1	-132*
O=C(Nc1ccc2oc(-c3ccncc3)nc2c1)c1ccccc1F	-135*
CCOC(=O)C1(Cc2ccccc2)CCCN(C(=O)c2cnn(CC)c2)C1 (stereo not drawn)	-78*
Cc1ccc(N=Nc2c(N)nn(-c3ccccc3)c2N)cc1	-183*
C(=C\c1ccc2ccccc2n1)/c1ccccc1	67
CCc1cc(C(=O)O)c(NC(=O)/C=C/c2ccc(OC)cc2)s1	-119*
Cc1ccc(N/C(N)=N/c2nc(CSc3nnc(C)s3)cc(=O)[nH]2)c(C)c1	83
CCCCC[C@H](O)/C=C/[C@@H]1[C@@H](C/C=C\CCCC(=O)OC)[C@@H](O)C[C@H]1O	44
COc1ccc(OC(=O)Nc2ccccc2)cc1	-92*
COC(=O)c1[nH]c2c(c1C)C(=O)CC(c1cccs1)C2 (stereo not drawn)	85
CC(C)(CO)NC(=O)c1ccc2nc(Cc3cccc(Cl)c3)oc2c1	-102*
O=C(Nc1cccc(C(F)(F)F)c1)c1scc2c1OCCO2	-73*
COc1ccc(C(=O)NCCc2c[nH]c3ccccc23)cc1	-184*
Cc1ccc(NC(=O)c2ccc3nccnc3c2)c(C)c1	-102*
CCOC(=O)c1cccc(NC(=O)c2cncc(Br)c2)c1	-82*
N/C(Cc1ccc([N+](=O)[O-])cc1)=N\OC(=O)c1ccccc1F	-185*
CC(=O)c1c(C)[nH]c(C(=O)NCCc2cccc(C)c2)c1C	-170*
CCc1cc2cc(C(=O)Nc3ccc(F)cc3)sc2s1	-150*
CCC(=O)Nc1ccc(Cl)c(NC(=S)NC(=O)c2cc3ccccc3o2)c1	-95*
CCOC(=O)c1[nH]c2c(c1C)C(=O)CC(c1ccco1)C2 (stereo not drawn)	73
O=C(NCc1cccnc1)c1ccc(-c2cc3ccccc3oc2=O)cc1	-139*
O=C(CN1C(=O)CCC1=O)Nc1nc(-c2nc3ccccc3s2)cs1	-114*
COc1ccc(C2c3ccc4ccccc4c3Oc3ncn(CCCN(C)C)c(=N)c32)cc1 (stereo not drawn)	90
CC(C)(C)n1cnc2cc(NC(=O)c3ccc(Cl)cc3)ccc21	-138*
Clc1ccccc1N/N=C/c1ccc2c(c1)OCO2	-176*
SMILES	aSyn 5UTR act
O=C1OCCC1Sc1nnc(-c2ccc(Cl)cc2Cl)o1 (stereo not drawn)	90
O=C(NC1CCCCC1)C(c1cccnc1)N(C(=O)CCl)c1ccc(F)cc1 (stereo not drawn)	-94*
CC(=O)c1ccc(Nc2c3c(nc4ccccc24)CCCC3)cc1	-195*
COc1cccc(C(=O)Nc2ccc3[nH]c(=O)[nH]c3c2)c1OC	68
NC(=O)N/N=C/c1ccc2cccc(OCc3ccccc3)c2n1	60
CC(=O)c1ccc(Nc2nc(C)cc(C)n2)cc1	-126*
Cc1ccc([N+](=O)[O-])cc1N/C=C/C(=O)c1ccco1	-138*
NC(=O)COC(=O)c1ccccc1Nc1ccc(SC(F)F)cc1	-82*
CC(=O)Nc1cccc(NC(=O)c2oc3ccccc3c2C)c1	-272*
Cc1ccc(C#N)c(SCc2nnc(-c3ccc(Cl)cc3)o2)n1	90
CCN1CCN(c2nc3sc4c(c3c3ncnn23)CC(C)CC4)CC1 (stereo not drawn)	-64*
O=C(O)c1ccc(N=Nc2c(O)[nH]c3cc(Cl)ccc23)cc1	-294*
CCSc1nnc(NC(=O)C2CCCCC2)s1	-98*
Nc1c(-c2ccccc2)cnn1-c1ccccc1	-110*
O=C(Nc1cc2c(cc1C(=O)O)OCCCO2)c1ccc(C(F)(F)F)cc1	-94*
CC(C)c1cc2c(c(O)c1O)[C@@]13CCCC(C)(C)C1CC2OC3=O (stereo partly drawn)	-126*
CC(=O)c1ccc(-n2c(C)ccc2-c2ccccc2)cc1	-109*
CCOc1ccc(CC(=O)Nc2ccc(-c3ccc4nnc(C)n4n3)cc2)cc1	-87*
COc1ccc(NC(=O)CSc2n[nH]c(N)n2)cc1OC	-92*
CC(C)c1nnc(NC(=O)COc2ccccc2[N+](=O)[O-])s1	-154*
CC(=O)NC12CC3CC(C1)CC(C(=O)OCC(=O)c1ccc4c(c1)OCCO4)(C3)C2	-134*
Cc1cc(Cl)ccc1Nc1ncccc1C(N)=O	-154*
COc1ccc(OC)c(C(=O)NC2CC(C)(C)Cc3c2cnn3-c2ccccc2)c1 (stereo not drawn)	67
O=C(Nc1ccc(S(=O)(=O)N2CCc3ccccc32)cc1)c1ccc2c(c1)OCO2	-73*
Cc1ccc(Nc2nnc(SCC3CCCCO3)s2)cc1 (stereo not drawn)	-137*
SMILES	aSyn 5UTR act
Fc1cccc(/C=N/Nc2nc3ccccc3[nH]2)c1	-160*
O=[N+]([O-])c1ccccc1NCCNc1ncc(C(F)(F)F)cc1Cl	-77*
COc1ccc(/C=C(/C(=O)c2cccs2)N2C=CC=CC2=C(C#N)C#N)cc1	-102*
CCOc1ccc(-c2nc(C#N)c(NC3CC3)o2)cc1	-95*
CCC(=O)Nc1cccc(-c2nc3ccc(C)cc3o2)c1	-75*
COc1ccnc(Oc2ccc(C)cc2)c1C#N	-81*
CC(C)(C)c1ccc(OCC(=O)O/N=C(\N)c2ccncc2)cc1	-77*
COc1ccc(C(=O)/C=C/C(=O)N(CC(=O)NCCC(C)C)Cc2cccs2)c(O)c1	61
Fc1ccc(N/N=C/c2cccnc2)c(F)c1	-114*
Cc1ccc(-c2onc3ccc(Cl)cc23)cc1	-63*
COc1cc(/C=C(/C#N)c2nc3ccccc3[nH]2)ccc1OCC(=O)Nc1ccccc1C(C)C	103
Cc1cc(C)c(C#N)c(SCc2nnc(-c3ccccc3)o2)n1	102
Cc1ccc2oc(-c3cccc(NC(=O)c4ccc(Br)o4)c3)nc2c1	-94*
